Laboratory results as given in PubChem BioAssay (Tox21).
Inconclusive results are not listed. Entries that show only a call come without a potency. Some compounds were tested as several samples or in several runs, with calls that do not always agree. Activity calls are given as the source filed them. Calls follow the shape of the dose curve; as a rule, active = well fitted activation curve with a large enough effect in the repeat runs; inconclusive = weak or mixed curves; inactive = flat fitted curve, though single readings scatter.

Assay: A CellTox Green Cytotoxicity Assay to monitor cytotoxicity in HEK293 cells - 40 hour (AID 1224871); also: nearly all actives have a fitted effect of over 45% in size
Settings: CellTox Green fluorescence; series mostly up to 76.8 µM
Description: National Center for Advancing Translational Sciences [NCATS]
NIH Chemical Genomics Center [NCGC]
U.S. Environmental Protection Agency [EPA]
National Institutes of Environmental Health Sciences [NIEHS]
National Toxicology Program [NTP]
Cell-based models are critical for drug discovery. Determining the natural cytotoxic effects resulting from test compounds is an essential research activity. A CellTox Green Cytotoxicity Assay to monitor cytotoxicity in real time of continues cell culture during 40 hours of the compound treatment was used to screen Tox21 10K library compounds in Hek293 cells. CellTox Green Cytotoxicity Assay is a nonlytic, homogeneous, biofluorescent method to measure cytotoxicity in cell culture after experimental manipulation. The assay system uses a proprietary asymmetric cyanine dye that is excluded from viable cells but preferentially stains the dead cell's DNA. […] Viable cells produce no appreciable increases in fluorescence. Therefore, the fluorescence signal produced by the binding interaction with dead cell DNA is proportional to cytotoxicity.
The mixture of Hek293 cell suspension and reagents were dispensed at 600cells/6 ul/well in 1536-well tissue culture treated black solid bottom plates using a Multidrop dispenser. After the assay plates were incubated at a 37 C/5% CO2 incubator for 5 hours, 23 nL of compounds dissolved in DMSO, positive and negative controls was transferred to the assay plate by a pintool work station. The plates were incubated at 37 C for 40 hours. The fluorescence intensity were measured at 0h, 8h, 16h, 24h, 32h and 40h time points using ViewLux plate reader during compound treatment.
Potency is read from the fitted curve at half-maximal effect.

Compound | Potency | cytotoxicity increase
OCCOCCOCCOCCOCCO | inactive | 
C=C(C)CC(C)(C)C | inactive | 
C[Si](C)(C)N[Si](C)(C)C | inactive | 
CO[Si](CCCNCCN)(OC)OC | inactive | 
CCOC(=O)c1ccc(O)cc1 | inactive | 
COc1ccc(N)c(OC)c1 | inactive | 
CCCCC(CC)COC(=O)c1ccc(C(=O)OCC(CC)CCCC)cc1 (stereo not given) | inactive | 
Cc1cc(C)cc(O)c1 | inactive | 
CC(O)CNCC(C)O (stereo not given) | inactive | 
CCCOC(=O)NCCCN(C)C | inactive | 
OC[C@H]1O[C@@H](Oc2ccc(O)cc2)[C@H](O)[C@@H](O)[C@@H]1O | inactive | 
Cc1cccc(C)c1[N+](=O)[O-] | inactive | 
C=C1C[C@]23C[C@@]1(O)CC[C@H]2[C@@]12C=C[C@H](O)[C@@](C)(C(=O)O1)[C@H]2[C@@H]3C(=O)O | inactive | 
Cc1cc(C)c(O)c(C)c1 | inactive | 
COC(=O)/C=C\C(=O)OC | inactive | 
CCn1cc(C(=O)O)c(=O)c2cc3c(cc21)OCO3 | inactive | 
CC1=CC(=O)CC(C)(C)C1 | 25.3 µM (active) and inactive | 
CC(=O)Nc1ccc(CC(=O)O)cc1 | inactive | 
CCCCCCCCCCCCCC(=O)O | inactive | 
CC/C(C)=N/O | inactive | 

Compound | Potency | cytotoxicity increase
COC(=O)CCCCC(=O)OC | inactive | 
CCCOCC(C)O (stereo not given) | inactive | 
O=C1C(N(CO)C(=O)NCO)N(CO)C(=O)N1CO (stereo not given) | inactive | 
COc1c(Cl)ccc(Cl)c1C(=O)O | inactive | 
CN1CCCC1=O | inactive | 
CC/C=C(\C(=O)N[C@@H]1C(=O)N2C(C(=O)OCOC(=O)C(C)(C)C)=C(COC(N)=O)CS[C@H]12)c1csc(N)n1 | inactive | 
OC1CCCCC1 | inactive | 
O=C1CCCCCCCCCCC1 | inactive | 
Cc1ccc([N+](=O)[O-])cc1N | inactive | 
CS(=O)(=O)c1ccc(Cl)cc1 | inactive | 
CC1(C)[C@@H](O[C@H]2O[C@H](C(=O)O)[C@@H](O)[C@H](O)[C@H]2O[C@@H]2O[C@H](C(=O)O)[C@@H](O)[C@H](O)[C@H]2O)CC[C@]2(C)[C@H]3C(=O)C=C4[C@@H]5C[C@@](C)(C(=O)O)CC[C@]5(C)CC[C@@]4(C)[C@]3(C)CC[C@@H]12 | inactive | 
CN1Cc2c(N)cccc2C(c2ccccc2)C1 (stereo not given) | inactive | 
CCCCCCCCC(=O)O | inactive | 
CCCCCCCCCCCC(=O)N(C)CC(=O)O |  | 3.46% [at 6.97 µM] (inactive)
CCCCC(=O)O | inactive | 
NC1CCCCC1N (stereo not given) | inactive | 
CC(=O)C(C)C | inactive | 
OCc1ccc(Cl)cc1Cl | inactive | 
CCN(CC)CCNC(=O)c1ccc(N)cc1 | inactive | 
CCCCCC(C)=O | inactive | 
